# Assay results: PubChem BioAssay (EPA / NIEHS)
# Inconclusive results are not listed. Where a structure was tested more than once in an assay, its records may differ in their call. Active and inactive are the calls of the source. Rule for the calls, unless noted: active = hit-call score of the fitted dose curve at least 0.9, where 1 is the maximum; inconclusive = response in the unintended direction; inactive = score below 0.9.
# Key:
# [1] = ATG_M_61_XSP2: Attagene TRANS-FACTORIAL Multi-Species (XSP2) HepG2 Assay for M61 Transcription Factor (Internal Marker) (AID 2283835; active = hit-call score of the fitted dose curve at least 0.9, where 1 is the maximum; inactive = score below 0.9;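 note: reporter mRNA of an internal background marker read by RT-PCR and capillary electrophoresis; active means a rise in signal above the DMSO baseline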)
# How it was run: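 First, HepG2 cells are transfected with reporter units under GAL4-UAS control. Next, chemicals are applied for 24 h. Then total RNA is reverse-transcribed, amplified, fluorescently labelled and sized by capillary electrophoresis, with gain of signal scored against DMSO.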
# [2] = tested on: Sodium/Iodide Symporter (NIS), SLC5A5 (gene 6528); assay: CPHEA_Stoker_NIS_Inhibition_RAIU: CPHEA's Radioactive Iodide Uptake (RAIU) Assay for Sodium/Iodide Symporter (NIS) Inhibition, Stoker and Laws Labs (AID 2283841)
# How it was run: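 Iodide uptake through human NIS is measured in an engineered HEK293T line. Cells take up 125I (329pM final) for 2 hours at room temperature alongside chemicals at 0.001–100uM. Retained radioactivity is counted, and the signal is expressed against DMSO controls.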
# [3] = CPHEA_Stoker_NIS_Cytotoxicity: Cytotoxicity Assessment for CPHEA's Radioactive Iodide Uptake (RAIU) Assay for Sodium/Iodide Symporter (NIS) Inhibition, Stoker and Laws Labs (AID 2283897);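 for AC50: active means loss of ATP signal versus DMSO meaning cytotoxicity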
# How it was run: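 ATP luminescence (Cell Titer Glo) measured viability, with loss of signal normalized to DMSO controls. Cells: hNIS-HEK293T-EPA, seeded 40 hours prior. Dosing: 0.001–100uM, 2 hours, room temperature, uptake buffer pH 7.4.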
# [4] = CEETOX_H295R_11DCORT_noMTC: CeeTox H295R High-throughput Steroidogenesis Assay for 11-Deoxycortisol (11DCORT), maximum tolerated concentration (MTC) filtered results only (AID 2283911; active = hit-call score of the fitted dose curve at least 0.9, where 1 is the maximum; inactive = score below 0.9); conditions: actives raise or lower the signal
# How it was run: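 H295R, OECD 456-based; 10 uM forskolin 48 h → compound (0.1% DMSO) 48 h → medium extracted, 11DCORT by LC-MS/MS. Gain/loss vs DMSO control, all concentrations kept regardless of MTT viability.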
# [5] = CEETOX_H295R_OHPREG_noMTC: CeeTox H295R High-throughput Steroidogenesis Assay for OH-Pregnenolone (OHPREG), maximum tolerated concentration (MTC) filtered results only (AID 2283912; active = hit-call score of the fitted dose curve at least 0.9, where 1 is the maximum; inactive = score below 0.9); conditions: actives raise or lower the signal
# How it was run: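 Steroidogenesis in H295R cells (OECD 456, modified): after 48 h forskolin priming and 48 h chemical treatment, secreted 17alpha-hydroxypregnenolone is measured by HPLC-MS/MS. Activity is fitted in both directions against DMSO; concentrations are not filtered by MTT-based MTC.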
# [6] = CEETOX_H295R_OHPROG_noMTC: CeeTox H295R High-throughput Steroidogenesis Assay for OH-Progesterone (OHPROG), maximum tolerated concentration (MTC) filtered results only (AID 2283914; active = hit-call score of the fitted dose curve at least 0.9, where 1 is the maximum; inactive = score below 0.9); conditions: actives raise or lower the signal
# How it was run: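 Forskolin 10 uM, 48 h prestim → test cmpd in DMSO (0.1% final), 48 h → medium MTBE extraction → LC-MS/MS quant of 17alpha-OH-progesterone. Bidirectional fit vs DMSO; no MTT-based MTC filtering.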
# [7] = CEETOX_H295R_CORTISOL_noMTC: CeeTox H295R High-throughput Steroidogenesis Assay for Cortisol, maximum tolerated concentration (MTC) filtered results only (AID 2283916; active = hit-call score of the fitted dose curve at least 0.9, where 1 is the maximum; inactive = score below 0.9); conditions: actives raise or lower the signal
# How it was run: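 Cortisol secretion measured by LC-MS/MS after 48 h chemical treatment (final 0.1% DMSO) of forskolin-primed (10 uM, 48 h) H295R cells; gain or loss fitted relative to DMSO, without maximum-tolerated-concentration filtering.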
# [8] = CEETOX_H295R_CORTIC_noMTC: CeeTox H295R High-throughput Steroidogenesis Assay for Corticosterone (CORTIC), maximum tolerated concentration (MTC) filtered results only (AID 2283917; active = hit-call score of the fitted dose curve at least 0.9, where 1 is the maximum; inactive = score below 0.9); conditions: actives raise or lower the signal
# How it was run: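 Following OECD 456 with minor changes, H295R cultures received 10 uM forskolin for 48 h, then test chemical at 0.1% DMSO for 48 h. Media steroids were extracted and measured by LC-MS/MS.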
# [9] = CEETOX_H295R_DOC_noMTC: CeeTox H295R High-throughput Steroidogenesis Assay for DOC, maximum tolerated concentration (MTC) filtered results only (AID 2283918; active = hit-call score of the fitted dose curve at least 0.9, where 1 is the maximum; inactive = score below 0.9); conditions: actives raise or lower the signal
# How it was run: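 11-Deoxycorticosterone secreted by human adrenal H295R cells quantified by HPLC-MS/MS after 48 h chemical exposure (0.1% DMSO), following 48 h 10 uM forskolin prestimulation. Concentrations not filtered by MTT-derived MTC; bidirectional fitting.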
# [10] = CEETOX_H295R_PROG_noMTC: CeeTox H295R High-throughput Steroidogenesis Assay for Progesterone (PROG), maximum tolerated concentration (MTC) filtered results only (AID 2283920; active = hit-call score of the fitted dose curve at least 0.9, where 1 is the maximum; inactive = score below 0.9); conditions: actives raise or lower the signal
# How it was run: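 H295R cells; forskolin 10 uM x 48 h prestim; test cpd 48 h, 0.1% DMSO final; media progesterone via LC-MS/MS; bidirectional fit vs DMSO; no MTT-based MTC filter applied.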
# [11] = biological target: zebrafish Thyroid Hormone Receptor beta (TRb), thrb (gene 30607) (UniProt Q9PVE4); assay: ATG_zfTRb_XSP2: Attagene TRANS-FACTORIAL Multi-Species (XSP1) HepG2 Assay for zebrafish Thyroid Hormone Receptor beta (TRb) (AID 2283836)
# zebrafish Thyroid Hormone Receptor beta (TRb), thrb (gene 30607), sequence (Q9PVE4 whole entry, looked up, the tested form may be a part): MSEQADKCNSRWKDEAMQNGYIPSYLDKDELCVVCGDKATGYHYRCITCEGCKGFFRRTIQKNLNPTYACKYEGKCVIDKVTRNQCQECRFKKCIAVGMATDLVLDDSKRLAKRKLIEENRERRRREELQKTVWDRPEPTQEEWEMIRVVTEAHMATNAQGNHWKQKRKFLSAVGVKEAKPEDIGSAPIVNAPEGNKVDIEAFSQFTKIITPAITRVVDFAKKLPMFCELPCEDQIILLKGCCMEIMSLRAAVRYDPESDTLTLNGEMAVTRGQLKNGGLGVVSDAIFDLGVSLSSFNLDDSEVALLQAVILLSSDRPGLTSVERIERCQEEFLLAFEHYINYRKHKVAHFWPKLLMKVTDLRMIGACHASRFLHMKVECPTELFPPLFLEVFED
# How it was run: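 HepG2 cells transiently transfected with chimeric zebrafish TRb-GAL4 reporter units, dosed 24 h with 3 nM 6-alpha-fluorotestosterone and 1.5 nM norgestrel present. Reporter mRNA quantified by RT-PCR and capillary electrophoresis; gain fitted against DMSO.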
# [12] = biological target: frog Thyroid hormone Receptor alpha (TRa), thra-a (gene 397942) (UniProt P15204); assay: ATG_frTRa_XSP2: Attagene TRANS-FACTORIAL Multi-Species (XSP2) HepG2 Assay for frog Thyroid hormone Receptor alpha (TRa) (AID 2283839);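 for AC50: AC50 reflects induction of frog TRa-driven reporter mRNA above DMSO baseline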
# frog Thyroid hormone Receptor alpha (TRa), thra-a (gene 397942), sequence (P15204 whole entry, looked up, the tested form may be a part): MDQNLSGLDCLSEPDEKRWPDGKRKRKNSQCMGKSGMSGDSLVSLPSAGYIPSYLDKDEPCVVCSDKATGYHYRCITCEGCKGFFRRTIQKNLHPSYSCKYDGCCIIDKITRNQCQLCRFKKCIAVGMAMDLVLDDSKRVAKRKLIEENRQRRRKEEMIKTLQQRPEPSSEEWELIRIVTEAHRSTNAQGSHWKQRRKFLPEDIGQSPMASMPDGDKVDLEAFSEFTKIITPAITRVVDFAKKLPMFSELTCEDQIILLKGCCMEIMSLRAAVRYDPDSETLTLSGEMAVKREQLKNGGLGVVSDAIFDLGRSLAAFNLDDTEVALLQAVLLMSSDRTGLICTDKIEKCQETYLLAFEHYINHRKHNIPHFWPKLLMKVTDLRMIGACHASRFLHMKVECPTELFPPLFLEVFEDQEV
# How it was run: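 Read-out: fluorescent reporter-transcript fragments resolved by capillary electrophoresis after RT-PCR and HpaI cut. Human HepG2 liver cells carry a transfected frog TRα-Gal4 chimera driving a UAS reporter; 24 h exposure, DMSO baseline, positive-direction fit.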
# [13] = biological target: human Thyroid hormone Receptor beta (TRb), THRB (gene 7068) (UniProt P10828); assay: ATG_hTRb_XSP2: Attagene TRANS-FACTORIAL Multi-Species (XSP2) HepG2 Assay for human Thyroid hormone Receptor beta (TRb) (AID 2283840);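 note: actives raise reporter mRNA so potency reflects agonist-like gain of signal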
# human Thyroid hormone Receptor beta (TRb), THRB (gene 7068), sequence (P10828 whole entry, looked up, the tested form may be a part): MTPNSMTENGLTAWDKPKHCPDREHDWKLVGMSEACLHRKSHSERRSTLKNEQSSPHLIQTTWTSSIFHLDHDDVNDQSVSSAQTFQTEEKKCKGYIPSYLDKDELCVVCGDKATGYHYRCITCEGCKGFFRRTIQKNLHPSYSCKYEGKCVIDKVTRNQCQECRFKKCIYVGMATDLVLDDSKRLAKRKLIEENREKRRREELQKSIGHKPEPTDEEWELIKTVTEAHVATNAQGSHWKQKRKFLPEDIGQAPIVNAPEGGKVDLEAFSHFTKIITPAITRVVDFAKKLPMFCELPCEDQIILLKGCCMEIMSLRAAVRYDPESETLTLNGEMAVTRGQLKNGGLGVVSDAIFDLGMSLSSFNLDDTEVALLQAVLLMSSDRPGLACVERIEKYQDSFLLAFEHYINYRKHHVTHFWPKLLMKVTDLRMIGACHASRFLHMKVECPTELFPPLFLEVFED
# How it was run: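 Read-out: reporter mRNA induction (RT-PCR, 6-FAM labeling, capillary electrophoresis), gain-of-signal relative to DMSO baseline. Transiently transfected HepG2 TRANS multiplex (NR-Gal4 chimeras, GAL4-UAS reporters), 24 h chemical exposure; medium contained 3 nM 6-alpha-fluorotestosterone plus 1.5 nM norgestrel.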
# [14] = biological target: human Thyroid hormone Receptor alpha (TRa), THRA (gene 7067) (UniProt P10827); assay: ATG_hTRa_XSP2: Attagene TRANS-FACTORIAL Multi-Species (XSP2) HepG2 Assay for human Thyroid hormone Receptor alpha (TRa) (AID 2283838)
# human Thyroid hormone Receptor alpha (TRa), THRA (gene 7067), sequence (P10827 whole entry, looked up, the tested form may be a part): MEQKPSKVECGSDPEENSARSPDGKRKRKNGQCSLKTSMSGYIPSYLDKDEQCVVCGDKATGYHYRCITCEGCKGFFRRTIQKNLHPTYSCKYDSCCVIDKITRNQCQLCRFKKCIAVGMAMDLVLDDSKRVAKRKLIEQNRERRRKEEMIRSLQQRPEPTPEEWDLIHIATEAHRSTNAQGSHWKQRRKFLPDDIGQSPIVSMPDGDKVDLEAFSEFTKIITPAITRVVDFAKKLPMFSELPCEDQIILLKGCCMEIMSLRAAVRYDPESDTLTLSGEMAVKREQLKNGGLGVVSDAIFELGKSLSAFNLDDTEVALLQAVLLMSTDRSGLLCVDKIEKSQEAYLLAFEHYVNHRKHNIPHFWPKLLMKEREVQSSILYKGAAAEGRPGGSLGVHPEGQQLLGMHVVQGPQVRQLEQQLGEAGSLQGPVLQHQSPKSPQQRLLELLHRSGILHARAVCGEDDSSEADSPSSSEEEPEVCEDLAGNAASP
# How it was run: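 HepG2 cells were transiently transfected with GAL4-UAS reporter units for chimeric human TRa-Gal4 and dosed for 24 hours, with 3 nM 6-alpha-fluorotestosterone and 1.5 nM norgestrel present. Reporter mRNA was quantified by RT-PCR, FAM labelling and capillary electrophoresis, with gain of signal fitted versus DMSO.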
# PGR (gene 5241) = PGR (gene 5241) (UniProt P06401); assay: TOX21_PR_BLA_Followup_Antagonist_ratio: Tox21 HEK293 Progesterone Receptor (PR) Antagonism Beta-lactamase Follow-Up Assay, Ratio (AID 2283934)
# PGR (gene 5241), sequence (P06401 whole entry, looked up): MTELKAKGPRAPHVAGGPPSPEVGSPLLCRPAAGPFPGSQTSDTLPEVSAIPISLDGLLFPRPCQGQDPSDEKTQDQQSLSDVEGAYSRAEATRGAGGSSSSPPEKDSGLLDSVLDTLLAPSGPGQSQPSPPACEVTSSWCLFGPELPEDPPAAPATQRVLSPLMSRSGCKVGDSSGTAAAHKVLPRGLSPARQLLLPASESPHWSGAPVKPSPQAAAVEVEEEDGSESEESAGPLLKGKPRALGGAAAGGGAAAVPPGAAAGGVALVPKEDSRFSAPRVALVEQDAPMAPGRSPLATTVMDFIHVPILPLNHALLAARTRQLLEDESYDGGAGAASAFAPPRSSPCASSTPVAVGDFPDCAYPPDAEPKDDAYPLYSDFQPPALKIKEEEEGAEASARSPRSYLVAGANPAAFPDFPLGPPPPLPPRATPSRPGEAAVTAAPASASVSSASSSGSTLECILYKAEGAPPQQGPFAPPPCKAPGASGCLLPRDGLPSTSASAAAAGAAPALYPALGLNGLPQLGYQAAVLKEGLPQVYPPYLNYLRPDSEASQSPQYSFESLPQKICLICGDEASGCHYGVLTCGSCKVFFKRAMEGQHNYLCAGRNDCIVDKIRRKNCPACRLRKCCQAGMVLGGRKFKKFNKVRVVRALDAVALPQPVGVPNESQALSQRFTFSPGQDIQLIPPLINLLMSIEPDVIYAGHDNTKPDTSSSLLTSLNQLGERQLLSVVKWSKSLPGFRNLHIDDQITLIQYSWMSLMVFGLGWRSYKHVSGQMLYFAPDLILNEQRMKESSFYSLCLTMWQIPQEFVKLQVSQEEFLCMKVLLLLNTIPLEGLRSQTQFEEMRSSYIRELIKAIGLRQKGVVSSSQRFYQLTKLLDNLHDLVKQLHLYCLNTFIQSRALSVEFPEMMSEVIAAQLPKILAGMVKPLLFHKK
# How it was run: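 PR-UAS-bla HEK293T cells, 3,000/well in 2% charcoal-stripped FBS, given compound plus 1nM R5020 agonist for 16 hr at 37C. Beta-lactamase FRET substrate 2 hours, ratio cleaved/uncleaved fluorescence; viability by CellTiter-Glo in same wells.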
# [15] = TOX21_PR_BLA_Followup_Agonist_viability: Viability Assessment in the Tox21 HEK293 Progesterone Receptor (PR) Agonism Beta-lactamase Follow-Up Assay (AID 2283935);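 note: signal loss means lower viability so actives are cytotoxic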
# How it was run: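 PR-UAS-bla HEK293T cells in 2% charcoal-stripped FBS medium, plated 6 hr before compound addition, exposed 16 hr at 37C. Viability read by CellTiter-Glo ATP luminescence after 30 min at room temperature, in the same wells as the beta-lactamase readout.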
# [16] = tested on: turtle Thyroid Hormone Receptor, alpha (TRa), gene 101949057; assay: ATG_trTRa_XSP2: Attagene TRANS-FACTORIAL Multi-Species (XSP1) HepG2 Assay for turtle Thyroid Hormone Receptor, alpha (TRa) (AID 2283834);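 note: hits raise reporter mRNA over the DMSO baseline so AC50 marks activators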
# How it was run: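 Readout: reporter mRNA induction, fluorescence after RT-PCR, HpaI digestion and capillary electrophoresis. Transiently transfected HepG2, exogenous NR-Gal4 chimera driving GAL4-UAS reporter, 24 h compound exposure. Activity fitted upward relative to DMSO baseline.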
smiles,measurement,setting,value
O=S(=O)(O)C(F)(F)C(F)(F)C(F)(F)C(F)(F)C(F)(F)C(F)(F)C(F)(F)C(F)(F)F,outcome,[1],inactive
same,outcome,[2],inactive
same,outcome,[3],inactive
N#Cc1c(Cl)c(Cl)c(Cl)c(C#N)c1Cl,outcome,[2],inactive
same,outcome,[3],inactive
CCS(=O)(=O)c1cccnc1S(=O)(=O)NC(=O)Nc1nc(OC)cc(OC)n1,outcome,[4],inactive
same,outcome,[5],inactive
same,outcome,[6],inactive
same,outcome,[7],inactive
same,outcome,[8],inactive
same,AC50,[9],7.07 µM (active)
same,AC50,[10],16.7 µM (active)
O=C(O)C(F)(F)C(F)(F)C(F)(F)C(F)(F)C(F)(F)C(F)(F)C(F)(F)F,outcome,[1],inactive
same,outcome,[11],inactive
same,outcome,[12],inactive
same,outcome,[13],inactive
same,outcome,[2],inactive
CCC(C)(NC(=O)c1cc(Cl)c(C)c(Cl)c1)C(=O)CCl (stereo not given),AC50,[2],31.4 µM (active)
same,outcome,[3],inactive
COc1nn(CSP(=S)(OC)OC)c(=O)s1,outcome,[2],inactive
same,outcome,[3],inactive
CCCN(CCOc1c(Cl)cc(Cl)cc1Cl)C(=O)n1ccnc1,outcome,[1],inactive
same,outcome,[11],inactive
same,outcome,[14],inactive
same,outcome,[12],inactive
same,outcome,[13],inactive
same,AC50,[2],76.5 µM (active)
same,AC50,[3],50 µM (active)
same,AC50,PGR (gene 5241),32.3 µM (active)
same,outcome,[15],inactive
C[C@H]1[C@H](c2ccc(Cl)cc2)SC(=O)N1C(=O)NC1CCCCC1,outcome,[2],inactive
same,outcome,[3],inactive
CC1(C)C(C=C(Cl)Cl)C1C(=O)OC(C#N)c1ccc(F)c(Oc2ccccc2)c1 (stereo not given),outcome,[16],inactive
same,outcome,[11],inactive
same,AC50,[12],37.1 µM (active)
same,outcome,[13],inactive
same,outcome,[3],inactive
O=S1OCC2C(CO1)C1(Cl)C(Cl)=C(Cl)C2(Cl)C1(Cl)Cl (stereo not given),outcome,[1],inactive
same,outcome,[11],inactive
same,outcome,[12],inactive
same,outcome,[13],inactive
same,AC50,[2],50 µM (active)
same,outcome,[3],inactive
COP(=S)(OC)Oc1ccc(SC)c(C)c1,outcome,[16],inactive
same,outcome,[1],inactive
same,outcome,[14],inactive
same,outcome,[12],inactive
same,outcome,[13],inactive
same,outcome,[2],inactive
same,outcome,[3],inactive
Oc1cc(Cl)ccc1Oc1ccc(Cl)cc1Cl,AC50,[16],4.84 µM (active)
same,outcome,[1],inactive
same,outcome,[11],inactive
same,outcome,[14],inactive
same,AC50,[12],2.46 µM (active)
same,AC50,[13],4.77 µM (active)
CCc1ccc(C(=O)NN(C(=O)c2cc(C)cc(C)c2)C(C)(C)C)cc1,outcome,[2],inactive
same,outcome,[3],inactive
CC1(c2ccc(Oc3ccccc3)cc2)OC(=O)N(Nc2ccccc2)C1=O (stereo not given),outcome,[2],inactive
same,AC50,[3],5.4 µM (active)
